Spn MK inh: S. pneumoniae mevalonate kinase inhibition. purified MK, PK/LDH-coupled NADH absorbance 340 nm. inhibition, % at 10 µM. 0.48% of 65,000 active;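 active = ranked among the strongest by inhibition in the single 10 µM screen, a fixed top-ranked set picked for dose follow-up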
PMK inhibit: blocks S. pneumoniae phosphomevalonate kinase. 0.49% of 65,000 active. purified PMK, PK/LDH-coupled NADH absorbance 340 nm. inhibition, % at 10 µM;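 active = top-ranked compounds by inhibition in the single 10 µM screen, taking a fixed number of the strongest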;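 note: 0% = full reaction with DMSO carrier and 100% = background rate without enzyme reaction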
DPM-DC inhibit: blocks S. pneumoniae diphosphomevalonate decarboxylase | 0.49% of 65,000 active | purified DPM-DC, PK/LDH coupled NADH fluorescence | AID 556 | calls only at 10 µM;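 active = the 320 compounds with the highest percent inhibition in the single-dose primary screen, excluding strongly autofluorescent ones, cut at about 32% in these data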;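 note: kinetic rate of NADH fluorescence loss reporting ADP formed by the decarboxylase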
A340 absorber: absorbance at 340 nm; compound absorbance at 340 nm, fold over control; fold change at 10 µM; 65,000 tested, under 10 active; AID 708;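 active = at 10 µM dose, initial 340 nm absorbance at least 2 fold that of control wells; inactive = change under 2 fold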;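 note: initial absorbance extrapolated from kinetic A340 decline of NADH oxidation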
Autofluor 339: intrinsic fluorescence of library compounds, ex339/em460 – biochemical, MLSMR library, data from DPM-DC assay, artefact control, profiling panel; compound autofluorescence, ex339/em460 nm, NADH buffer; stronger effect = higher value; 1 = no-compound wells, NADH background; fluorescence fold increase at 10 µM; 5.5% of 65,000 active; AID 709;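 active = at 10 µM, mean starting fluorescence two-fold or more over control wells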;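 note: signal is the first read of a kinetic run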
NADH enzymes: blocks coupling enzymes of NAD/NADH assays | coupled PK/LDH NADH assays, four targets | 0.02% of 65,000 active | IC50, µM (titrated, usually from 10 µM), without a hit: at the top dose inhibition | AID 774;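 active = single-dose screening hits from any of four coupled enzyme assays that gave an IC50 when retested across doses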;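 note: the DPM-DC format reads NADH fluorescence rather than 340 nm absorbance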
Starred values were filed as active, the others as inactive; i = inactive; x = no result given; + = active, no number. This is a sample that favours compounds with a hit; in the whole collection about 6.8% have one here.

SMILES	Spn MK inh	PMK inhibit	DPM-DC inhibit	A340 absorber	Autofluor 339	NADH enzymes
NC(=O)C1CCN(C(=O)CSc2nc3c(c(-c4ccccc4)n2)CCCC3)CC1	7.0	11.0	i	1.03	1.15	8.0%
COc1ccc2[nH]c3c(c2c1)CCn1c-3nc2ccccc2c1=O	9.0	0.0	x	1.15	2.24*	5.0%
CCOC(=O)c1[nH]c2ccc(OC)cc2c1NC(=O)CN1CCC2(CC1)OCCO2	9.0	5.0	x	1.06	3.85*	7.0%
C=C1C(C(=O)N2CCOCC2)C1C(=O)N1CCOCC1 (centres undefined)	9.0	17.0	i	1.02	1.08	9.0%
Cc1ccc2[nH]c3c(=O)n(CCCN4CCN(C)CC4)cnc3c2c1	10.0	12.0	i	0.99	2.11*	8.0%
N#CCCn1ncn(-c2ccccc2)c1=S	5.0	5.0	i	0.99	1.05	3.0%
CN(C(=O)c1ccncc1)c1nnc(-c2ccccn2)s1	0.0	21.0	i	1.02	3.07*	15.0%
COc1ccc(-c2cc3nc4n(c(=O)c3s2)CCOC4)cc1	0.0	4.0	x	1.05	2.36*	2.0%
CCCC(=O)Nc1ccc(N2CCN(C(=O)CCC)CC2)cc1	0.0	11.0	+	1.01	1.09	14.0%
COc1ccc2cc3cc(C(=O)Nc4ccc5c(c4)OCCO5)oc3nc2c1	0.0	8.0	i	1.06	2.1*	7.0%
Cc1cccc(C)c1NC(=O)Cn1c(=O)n(CCCC(=O)NCc2ccco2)c(=O)c2sccc21	5.0	13.0	i	1	1.02	6.0%
Cn1c(=O)n(Cc2ccccc2)c(=O)c2c1nc(NCC1CCCO1)n2Cc1ccccc1 (centres undefined)	0.0	4.0	i	0.99	1.03	2.0%
Fc1ccc(CN2CCSCC2)cc1Br	0.0	2.0	i	1.05	1.1	1.0%
CCCCCCNC(=O)c1c(N)n(/N=C/c2ccco2)c2nc3ccccc3nc12	11.0	10.0	x	1.12	2.97*	5.0%
COc1ccc(-c2cc(=O)oc3cc(OCc4nn[nH]n4)ccc23)cc1	1.0	0.0	i	1.17	1.92	1.0%
Cn1c(=O)c2c(SCC(=O)NCC3CCCO3)nc(-c3cccs3)nc2n(C)c1=O (centres undefined)	3.0	2.0	x	1.21	2.2*	3.0%
CCOCCCNC(=O)C(NC(=O)CC1NC(=O)NC1=O)c1ccc(Cl)cc1 (centres undefined)	7.0	7.0	i	0.97	1.13	7.0%
CCSc1nc2c(c(=O)[nH]1)C(c1ccccn1)C1=C(CC(C)(C)CC1=O)N2 (centres undefined)	8.0	9.0	x	1.08	2.24*	9.0%
C=CCN(C)CCCNC(=O)/C=N/O	4.0	8.0	i	1	1.06	4.0%
Cc1ccc(S(=O)(=O)c2cc3c(=O)n4ccccc4nc3n(Cc3ccco3)c2=N)cc1	15.0	5.0	x	1.17	3.63*	10.0%
CCCCn1c(SCC(=O)Nc2cccc(OC)c2)nc2ccc(N3CCOCC3)cc2c1=O	3.0	2.0	i	1.06	3.13*	3.0%
CC(C)CCNC(=O)COc1ccc2c3c(c(=O)oc2c1)CCC3	6.0	18.0	i	1.08	3.09*	15.0%
CCN1CCN(C(c2cc3cc4c(cc3[nH]c2=O)OCO4)c2nnnn2C(C)(C)CC)CC1 (centres undefined)	10.0	6.0	x	1.06	4.01*	8.0%
COCCn1c(-c2ccco2)nc2nc3ccccc3nc21	7.0	7.0	x	1.01	3*	4.0%
CCN1C(=O)CSc2ccc(C(=O)NCCCN3CCOCC3)cc21	0.0	17.0	i	0.99	1.07	6.0%
SMILES	Spn MK inh	PMK inhibit	DPM-DC inhibit	A340 absorber	Autofluor 339	NADH enzymes
CCn1ncc(C2=NOC(C(=O)Nc3cccc(C(C)=O)c3)C2)c1C (centres undefined)	0.0	9.0	i	1	1.11	3.0%
Cc1ccc2nsnc2c1S(=O)(=O)N1CCN(Cc2ccc3c(c2)OCO3)CC1	8.0	12.0	i	1.01	1.02	5.0%
CCN(CC)c1ccc(-c2nc3cnccc3n2C)cc1	7.0	17.0	i	1.24	2.51*	18.0%
COC(=O)c1ccc(CSc2ncnc3c2nnn3-c2ccc(OC)cc2)o1	5.0	3.0	i	1	1.08	2.0%
CCOC(=O)Nc1oc2ccccc2c(=O)c1CN1CCOCC1	6.0	5.0	i	1.03	2.23*	8.0%
CCCCn1c(NC(=O)c2ccccc2Cl)c(C#N)c2nc3ccccc3nc21	9.0	0.0	x	1.09	3.95*	5.0%
COc1ccc(-c2nnc(NC(=O)c3cc(Cl)ccc3Cl)o2)cc1	0.0	0.0	i	1.06	1.01	1.0%
Cc1c(CCC(=O)O)c(=O)oc2cc3occ(-c4ccc(F)cc4)c3cc12	11.0	8.0	i	1.07	1.63	9.0%
CCCc1cc(=O)oc2c(CN3CCCC3)c(O)ccc12	6.0	0.0	x	1.14	2.3*	3.0%
CCOC(=O)c1cc2occc2n1CC(=O)N1CCCc2ccccc21	3.0	10.0	i	1	1.05	4.0%
N#Cc1nn(-c2ccccc2)nc1N1CCCCC1	0.0	12.0	x	1.01	5.04*	6.0%
Cc1ccc(C2C3=C(CCCC3=O)Nc3nc(SCC(=O)NCc4ccco4)[nH]c(=O)c32)cc1 (centres undefined)	9.0	7.0	i	1.06	3.56*	10.0%
Cc1ccc(S(=O)(=O)N2CCC(C(=O)Nc3ccccc3N3CCCCC3)CC2)cc1	0.0	11.0	i	0.99	1.04	4.0%
COc1cc(NC(=O)C2CCCCC2)c(OC)cc1NC(=O)CCC(=O)NCc1ccco1	2.0	14.0	i	1	1.06	5.0%
C=CCSC1=C(C#N)C(c2cccc(OC)c2)CC(=O)N1 (centres undefined)	15.0	6.0	i	1.01	1.11	7.0%
COc1ccc(-c2cc(C(F)(F)F)nc(SCC(=O)N3CCOCC3)n2)cc1OC	8.0	8.0	i	1.19	2.35*	14.0%
CCN(CC)CCCN1C(=O)C(O)=C(C(=O)c2ccc(C)o2)C1c1ccc(C)o1 (centres undefined)	4.0	0.0	i	1.04	1.1	1.0%
Cc1cc(C2=CC(C)(c3cc(C)oc3C)Nc3nc(C(F)(F)F)nn32)c(C)o1 (centres undefined)	6.0	9.0	i	1.02	1.12	6.0%
Cc1ccc(-c2cc(C(=O)Nc3cccnc3)c3ccccc3n2)o1	15.0	0.0	x	1.09	2.2*	8.0%
CCCc1cc(=O)oc2c(CN3CCCC3)c(O)c(Cl)cc12	0.0	6.0	x	1.1	2.35*	3.0%
CCOc1ccc(-c2cc(C(=O)N3CCN(c4ccccn4)CC3)c3ccccc3n2)cc1	0.0	12.0	i	0.98	1.55	4.0%
CCOC(=O)c1c(NC(=O)c2ccco2)sc(C(=O)N2CCCC2)c1C	3.0	0.0	i	1.15	1.24	1.0%
COc1ccc(N2CCN(Cc3cc(=O)oc4c3ccc3ccccc34)CC2)cc1	10.0	7.0	i	1.03	1.11	6.0%
CCOC(=O)c1[nH]c2ccc(OCC)cc2c1NC(=O)CN1CCCC(C)C1 (centres undefined)	3.0	6.0	x	1.06	3.89*	5.0%
